# Laboratory results: PubChem BioAssay (NCATS)
# Results filed as inconclusive are left out. Entries that show only a call come without a potency. The source made the active and inactive calls. Unless noted, calls come from the whole dose curve; as a rule, active = well fitted curve in the direction sought with a large enough effect; inconclusive = small, poorly fitted or top-dose-only effect, or another doubt; inactive = no such curve, though single readings can be large; an effect the other way counts as inactive or inconclusive. Peptide text beside a SMILES is read from it.
# Tests used:
# [1] = molecular target: Luciferin 4-monooxygenase (Photinus pyralis) (UniProt P08659); assay: Biochemical firefly luciferase enzyme assay for NPC (AID 624030); note: nearly all actives have a fitted effect of over 70% in size; note: potency is the fitted concentration of half-maximal effect
# Luciferin 4-monooxygenase (Photinus pyralis), sequence (P08659 whole entry, looked up): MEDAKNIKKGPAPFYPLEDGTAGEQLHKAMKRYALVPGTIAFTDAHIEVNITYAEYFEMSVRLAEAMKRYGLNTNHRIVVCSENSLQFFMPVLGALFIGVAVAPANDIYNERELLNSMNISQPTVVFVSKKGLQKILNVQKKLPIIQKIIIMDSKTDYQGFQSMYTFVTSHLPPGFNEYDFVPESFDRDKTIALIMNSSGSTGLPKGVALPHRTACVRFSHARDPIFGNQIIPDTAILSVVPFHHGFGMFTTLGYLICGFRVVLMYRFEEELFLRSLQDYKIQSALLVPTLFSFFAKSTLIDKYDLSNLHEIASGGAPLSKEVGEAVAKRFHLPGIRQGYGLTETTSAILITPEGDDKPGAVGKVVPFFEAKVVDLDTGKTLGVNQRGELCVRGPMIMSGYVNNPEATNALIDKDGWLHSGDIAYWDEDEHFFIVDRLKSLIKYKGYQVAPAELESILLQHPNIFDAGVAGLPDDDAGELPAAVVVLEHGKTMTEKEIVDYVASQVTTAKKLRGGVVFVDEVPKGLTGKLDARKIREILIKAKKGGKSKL
# In short: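 Counter-screen for direct inhibition of the luciferase enzyme by approved-drug library compounds, run at 10 nM enzyme in 50 mM Tris acetate (final). Luminescence was read within 5 min of enzyme-buffer addition and normalized to PTC124 versus DMSO (0%).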
# [2] = S16 Schwann cell viability assay (CellTiter-Glo assay) (AID 624031); note: nearly all actives have a fitted effect of over 70% in size; note: potency is the fitted concentration of half-maximal effect
# In short: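 Native S16 rat Schwann cells in DMEM/10% FBS without phenol red were incubated overnight, then exposed to compounds for 24 h at 37 °C/5% CO2. Viability was read as ATP luminescence (CellTiter-Glo), normalized to no-cell wells and DMSO (0%).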
# [3] = S16 Schwann cell PMP22 intronic element beta-lactamase assay (AID 624044; calls by dose curve; note: nearly all actives have a fitted effect of over 15% in size; note: potency is the fitted concentration of half-maximal effect)
# In short: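 Beta-lactamase reporter under a PMP22 intronic regulatory element in stable S16 rat Schwann cells; 24 h compound exposure. 460 nm blue signal normalized between DMSO (0%) and potassium clavulanate, with 535 nm FRET tracking viability; curves classed by r2 and response.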
# [4] = S16 Schwann cell PMP22 intronic element firefly luciferase assay (AID 624032); note: series mostly up to about 58 µM; nearly all actives have a fitted effect of over 30% in size
# In short: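 Rat S16 Schwann cells stably carrying a PMP22 intronic element-driven Fluc reporter were seeded overnight, then exposed to compounds for 24 h at 37 °C. Luminescence was normalized to PTC124 (positive control) and DMSO (0% activity).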
# [5] = molecular target: Glutaminase kidney isoform, mitochondrial (Homo sapiens) (UniProt O94925); assay: qHTS for Inhibitors of Glutaminase (GLS): LOPAC Validation (AID 624146); settings: glutaminase enzyme activity inhibition; note: potency is the fitted concentration of half-maximal effect; nearly all actives have a fitted effect of over 60% in size
# Glutaminase kidney isoform, mitochondrial (Homo sapiens), sequence (O94925 whole entry, looked up, canonical isoform): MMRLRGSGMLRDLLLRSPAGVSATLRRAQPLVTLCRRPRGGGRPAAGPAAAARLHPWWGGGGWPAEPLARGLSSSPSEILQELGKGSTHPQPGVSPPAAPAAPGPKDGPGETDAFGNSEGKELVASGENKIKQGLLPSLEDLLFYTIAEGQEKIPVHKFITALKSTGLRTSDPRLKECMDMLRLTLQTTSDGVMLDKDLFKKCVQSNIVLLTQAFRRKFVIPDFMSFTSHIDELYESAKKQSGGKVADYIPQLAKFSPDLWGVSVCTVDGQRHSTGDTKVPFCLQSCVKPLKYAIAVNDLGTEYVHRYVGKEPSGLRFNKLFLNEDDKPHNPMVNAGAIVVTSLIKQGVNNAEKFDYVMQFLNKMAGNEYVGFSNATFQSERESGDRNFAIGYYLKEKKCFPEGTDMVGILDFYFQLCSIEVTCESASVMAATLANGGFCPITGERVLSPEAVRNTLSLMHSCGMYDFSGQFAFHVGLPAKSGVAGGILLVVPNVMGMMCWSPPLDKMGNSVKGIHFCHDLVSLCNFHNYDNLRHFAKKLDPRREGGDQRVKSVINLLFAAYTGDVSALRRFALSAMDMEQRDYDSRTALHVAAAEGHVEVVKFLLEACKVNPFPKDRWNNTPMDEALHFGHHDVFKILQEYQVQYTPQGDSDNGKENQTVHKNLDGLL
# In short: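 Enzyme dispensed in phosphate buffer (45 mM, pH 8.2, 0.02% Tween-20), compounds pinned in, then 1 mM L-glutamine solution and the glutamate oxidase–HRP–Amplex Red mix added; fluorescence read immediately and again after 30 min at room temperature.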
# [6] = molecular target: Glucagon-like peptide 1 receptor (Homo sapiens) (UniProt P43220); assay: qHTS of GLP-1 Receptor Agonists: LOPAC Validation (AID 624148);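 note: luminescence from a luciferase reporter switched on by cAMP; higher luminescence signal means agonism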
# Glucagon-like peptide 1 receptor (Homo sapiens), sequence (P43220 whole entry, looked up): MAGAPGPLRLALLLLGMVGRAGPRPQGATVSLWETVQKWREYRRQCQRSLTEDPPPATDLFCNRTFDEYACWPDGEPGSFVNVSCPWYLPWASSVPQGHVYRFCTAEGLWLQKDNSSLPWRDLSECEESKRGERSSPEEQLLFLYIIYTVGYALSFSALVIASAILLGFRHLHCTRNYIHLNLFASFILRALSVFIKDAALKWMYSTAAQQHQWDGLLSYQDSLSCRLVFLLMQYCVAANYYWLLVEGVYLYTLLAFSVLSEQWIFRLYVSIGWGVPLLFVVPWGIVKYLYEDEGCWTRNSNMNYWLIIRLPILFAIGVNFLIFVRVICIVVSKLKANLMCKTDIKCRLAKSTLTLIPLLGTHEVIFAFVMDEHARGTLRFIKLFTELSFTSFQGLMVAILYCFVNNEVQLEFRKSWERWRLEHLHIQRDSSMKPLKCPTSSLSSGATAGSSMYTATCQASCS
# Source text: The overall goal of this project was to develop a novel assay for discovering small molecule ligands for class B1 G protein-coupled receptors (GPCRs). Very few agonists (or inverse agonists) with generally weak activity for this entire group of physiologically important receptors are known to date. To establish proof-of-principle that this critical bottleneck can be overcome with a suitable screening approach, our studies focused on the class B1 receptor for glucagon-like peptide-1 (GLP-1R), a potential therapeutic target for diabetes and neurodegenerative disease.
# The assay was developed in a "mix and measure" format using a cell-based functional readout. Toward this goal, stably transfected HEK293 cell clones were established that co-express (i) a cAMP-responsive luciferase reporter gene, and (ii) GLP-1Rs that upon ligand interaction either stimulate (agonists) or inhibit (inverse agonists) luciferase activity. […]
# In a white solid 1536-well plate, 6 uL of cells are dispensed in DMEM without phenol red, 10% Nu serum, and 1% pen-strep medium. […] After a 4-6 hr incubation at37 deg C and 5% CO2, 3 uL of detection reagent are added and after a 12 min incubation at RT, a luminescent read is obtained on the ViewLux.
# [7] = qHTS of Nrf2 Activators: LOPAC Validation (AID 624149)
# In short: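 AREc32_Fluc cells, 1000/well, OPTI-MEM + 5% FBS, o/n 37 deg C 5% CO2; compound pin-transfer, 24 hr 37 deg C; Steady-Glo 30 min RT, luminescence read.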
# [8] = HTS Assay for Allosteric Antagonists of the Human D2 Dopamine Receptor: Hit Validation in HTRF (AID 624455)
# In short: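 HTRF read-out; cells stably expressing D1 receptor; hits scored for inhibition of D1-mediated response. Primary screen: calcium flux, force-coupled inducible Hek293 Trex D2 line, antagonism vs EC80 dopamine.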
# [9] = Cytotoxicity counterscreen for NFkB agonists and antagonists (AID 624476);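 note: cells exposed to compound for 48 hours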
# [10] = qHTS Assay for Identification of Small Molecule Agonists for NFkB Signaling Pathway. (AID 624478);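 note: compounds tested together with TNF alpha at its EC50 of 10 pM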
# In short: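 Read-out: 460/530 nm emission at 405 nm excitation after 2 h LiveBLAzer loading; ME-180 NFkB-bla reporter cells exposed 5 h at 37 C to compounds with 10 pM TNF alpha final.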
smiles,measurement,setting,value
C[C@H]1C[C@H]2[C@@H]3CCC4=CC(=O)C=C[C@]4(C)[C@@]3(F)[C@@H](O)C[C@]2(C)[C@@]1(O)C(=O)CO,Potency,[1],inactive
same,Potency,[2],inactive
same,Potency,[3],inactive
CC(=O)Oc1c(C)cc(OCC(O)CNC(C)C)c(C)c1C (configuration not stated),Potency,[1],inactive
same,Potency,[2],inactive
same,Potency,[3],inactive
O=S(=O)(O)O,Potency,[1],inactive
same,Potency,[2],inactive
same,Potency,[3],inactive
CO[C@H](C(=O)[C@@H](O)[C@@H](C)O)C1Cc2cc3cc(O[C@H]4C[C@@H](O[C@H]5C[C@@H](O)[C@H](O)[C@@H](C)O5)[C@@H](O)[C@@H](C)O4)c(C)c(O)c3c(O)c2C(=O)[C@H]1O[C@H]1C[C@@H](O[C@H]2C[C@@H](O[C@H]3C[C@](C)(O)[C@H](O)[C@@H](C)O3)[C@H](O)[C@@H](C)O2)[C@H](O)[C@@H](C)O1 (some centres not stated),Potency,[1],inactive
same,Potency,[2],inactive
same,Potency,[3],22.4 µM (active)
NC1C2CN(c3nc4c(cc3F)c(=O)c(C(=O)O)cn4-c3ccc(F)cc3F)CC12 (configuration not stated),Potency,[1],inactive
same,Potency,[2],inactive
same,Potency,[3],inactive
C#CCOc1ccc2c(C)cc(=O)oc2c1,Potency,[1],inactive
same,Potency,[2],inactive
same,Potency,[3],inactive
COc1ccc2c3c1O[C@H]1C[C@@H](O)C=C[C@@]31CCN(C)C2,Potency,[1],inactive
same,Potency,[2],inactive
same,Potency,[3],inactive
CC(C)N=c1cc2n(-c3ccc(Cl)cc3)c3ccccc3nc-2cc1Nc1ccc(Cl)cc1,Potency,[1],inactive
same,Potency,[2],inactive
same,Potency,[3],inactive
O=C(Nc1cccc(C(F)(F)F)c1)c1cc(Br)cc(Br)c1O,Potency,[1],7.21 µM (active)
same,Potency,[4],inactive
O=S(=O)(O)c1cc(O)c2c(N=Nc3ccc(Nc4ccccc4)c4c(S(=O)(=O)O)cccc34)cc(S(=O)(=O)O)cc2c1,Potency,[1],32.2 µM (active)
same,Potency,[3],inactive
COC(=O)[C@H]1[C@H]2C[C@@H]3c4[nH]c5ccccc5c4CCN3C[C@H]2C[C@@H](OC(=O)c2cc(OC)c(OC)c(OC)c2)[C@@H]1OC,Potency,[1],inactive
same,Potency,[2],5.1 µM (active)
same,Potency,[3],3.98 µM (active)
O=C1CSC2(CCN(CCCN3c4ccccc4Sc4ccc(Cl)cc43)CC2)N1,Potency,[1],inactive
same,Potency,[2],32.2 µM (active)
same,Potency,[3],inactive
O=C(Nc1ccc(Br)cc1)c1cc(Br)c(Br)s1,Potency,[1],16.1 µM (active)
same,Potency,[3],inactive
C=CCSSSCC=C,Potency,[1],inactive
same,Potency,[4],inactive
same,Potency,[3],inactive
Nc1c(N=Nc2ccc(-c3ccc(N=Nc4cc(S(=O)(=O)O)c5ccccc5c4N)cc3)cc2)cc(S(=O)(=O)O)c2ccccc12,Potency,[1],32.2 µM (active)
same,Potency,[2],inactive
same,Potency,[3],inactive
O=CCCCC=O,Potency,[1],inactive
same,Potency,[2],inactive
same,Potency,[3],inactive
CCCCC(=O)O[C@]1(C(=O)CO)[C@H](C)C[C@H]2[C@@H]3CCC4=CC(=O)C=C[C@]4(C)[C@@]3(F)[C@@H](O)C[C@@]21C,Potency,[1],inactive
same,Potency,[2],inactive
same,Potency,[3],inactive
O=C(O)CN(CCN(CC(=O)O)CC(=O)O)CC(=O)O,Potency,[1],inactive
same,Potency,[2],inactive
same,Potency,[3],inactive
Oc1cc(O)c2c(c1)OC(c1ccc(O)c(O)c1)C(O)C2 (configuration not stated),Potency,[1],inactive
same,Potency,[2],inactive
same,Potency,[3],inactive
CC1=C(/C=C/C(C)=C/C=C/C(C)=C/C=C/C=C(C)/C=C/C=C(C)/C=C/C2=C(C)C(=O)CCC2(C)C)C(C)(C)CCC1=O,Potency,[1],inactive
same,Potency,[2],inactive
same,Potency,[3],inactive
COC(F)(F)C(Cl)Cl,Potency,[1],inactive
same,Potency,[2],inactive
same,Potency,[3],inactive
CCCC(=O)O[C@]1(C(=O)CCl)[C@H](C)C[C@@H]2[C@H]3CCC4=CC(=O)C=C[C@]4(C)[C@@]3(F)C(=O)C[C@@]21C,Potency,[1],inactive
same,Potency,[2],inactive
same,Potency,[3],inactive
CCCCCCCCCCCC[n+]1ccc2ccccc2c1,Potency,[1],inactive
same,Potency,[2],16.1 µM (active)
same,Potency,[3],19.9 µM (active)
CCC(=O)NCCC1CCc2ccc3c(c21)CCO3 (configuration not stated),Potency,[1],inactive
same,Potency,[2],inactive
same,Potency,[3],inactive
CC(C(=O)O)c1ccc(N2Cc3ccccc3C2=O)cc1 (configuration not stated),Potency,[1],0.181 µM (active)
same,Potency,[2],inactive
same,Potency,[3],inactive
Cc1c(C)c2c(c(C)c1O)CC[C@@](C)(CCC[C@H](C)CCC[C@H](C)CCCC(C)C)O2,Potency,[1],inactive
same,Potency,[2],inactive
same,Potency,[3],inactive
CN(C)CCCN1c2ccccc2C(C)(C)c2ccccc21,Potency,[1],inactive
same,Potency,[2],28.7 µM (active)
same,Potency,[3],inactive
CCCCCCCCCCCCCCCC(=O)OCC(COC(=O)CCCCCCCCCCCCCCC)OC(=O)CCCCCCCCCCCCCCC,Potency,[1],inactive
same,Potency,[2],inactive
same,Potency,[3],inactive
CN1Cc2c(N)cccc2C(c2ccccc2)C1 (configuration not stated),Potency,[1],inactive
same,Potency,[2],inactive
same,Potency,[4],inactive
same,Potency,[3],inactive
same,Potency,[5],12.6 µM (active)
same,outcome,[6],inactive
same,outcome,[7],inactive
same,outcome,[8],inactive
CC(C)(C)C(=O)OCOC(=O)[C@@H]1N2C(=O)[C@@H](N=CN3CCCCCC3)[C@H]2SC1(C)C,Potency,[1],inactive
same,Potency,[2],inactive
same,Potency,[3],inactive
CCN(CC)CCOc1ccc(-c2nc3cc(Cl)ccc3s2)cc1,Potency,[1],6.42 µM (active)
same,Potency,[4],inactive
same,Potency,[3],inactive
CC(=O)N[C@@H](CC(=O)O)C(=O)N[C@@H](CCC(=O)O)C(=O)O (Ac-Asp-Glu-OH),Potency,[1],inactive
same,Potency,[2],inactive
same,Potency,[3],inactive
CCCCCCCC/C=C\CCCCCCCC(=O)O,Potency,[1],inactive
same,Potency,[2],inactive
same,Potency,[3],inactive
Cc1ccccc1OCC(O)CNCCOc1ccc(C(N)=O)cc1 (configuration not stated),Potency,[1],inactive
same,Potency,[3],inactive
CC[C@@]1(O)C(=O)OCc2c1cc1n(c2=O)Cc2cc3c([N+](=O)[O-])cccc3nc2-1,Potency,[1],inactive
same,Potency,[3],1.41 µM (active)
CN(NC(=O)CC(=O)NN(C)C(=S)c1ccccc1)C(=S)c1ccccc1,Potency,[9],inactive
same,outcome,[10],inactive
